Drawing on PubChem BioAssay AID1276 (Columbia University Molecular Screening Center, 2008), this text covers activation for 105 compounds.

The structures appear in SMILES notation. The campaign covered roughly 190,000 compounds. About 2,000 (1.1%) were called active. The list comes from a sample in which actives are over-represented; it also holds similar structures and randomly drawn compounds. Unmarked numbers belong to inactive results.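 The calls were made as follows: active = activation above a set limit, based on mean plus 3 SD of controls (cut at about 140% in these data); inconclusive = one replicate above the limit, the other below; inactive = the rest.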

The nature of this test: activators of APP 5'UTR luciferase reporter, primary screen, SH-SY5Y cells (AID 1276). Conditions: SH-SY5Y APP 5'UTR luciferase reporter, luminescence; at 2 µM; hits give high values; zero percent = DMSO vehicle wells. For orientation: Reporter assays use an easily measured gene product as a stand-in for the process of interest.
For the compound `CCN(CC)CCNC(=O)c1sc2ncn(CC(=O)Nc3ccc(C)c(Cl)c3)c(=O)c2c1C`, the activation is 11.4%.

Consider `CC(CC(=O)O)CC(=O)NNC(=O)c1cccc(Br)c1` (stereo not given), for which the activation was 7.74%.

In the case of `COc1cc(/C=N/NC(=O)c2cc(C)n(-c3ccc(F)cc3)c2C)cc(OC)c1O`, the activation is 0.41%.

Regarding `O=C(COc1ccc(S(=O)(=O)N2CCCCC2)cc1)NCc1ccccn1`, the activation was 2.08%.

Regarding `CC(C)CC(=O)NC(=S)NCc1ccccc1`, the activation was 9.6%.

Regarding `O=C(NC1CC1)C1CCCN(C(=O)NC2CCCCC2)C1` (stereo not given), the activation is 18.2%.

With `C=CCn1c(CCNC(=O)c2cccs2)n[nH]c1=S`, the activation is -1.77%.

On to `COc1ccc2nc(Nc3nc(-c4cc5ccccc5oc4=O)cs3)sc2c1`, for which the activation was 33%.

With `CCCCc1nnc(NC(=O)CSc2nc(N)cc(=O)[nH]2)s1`, the activation is -0.9%.

With `CC(C)c1nc2sc3c(c2c(=O)n1N)CC(C)(C)OC3`, the activation is 17.6%.

Turning to `O=[N+]([O-])c1ccc2[nH]c3c(c2c1)CCCC3O` (stereo not given), the activation is -8.34%.

In the case of `CCc1nnc(NC(=O)CSc2nc(SC)ns2)s1`, the activation was 542% (active).

On to `CN(C(=O)CSc1nncc2ccccc12)C1CCCCC1`, for which the activation is 56.8%.

Consider `CCCOc1ccc(C(=O)NCCc2ccccc2)cc1`, for which the activation is 156% (active).

As to `CCCNS(=O)(=O)c1ccc(CCC(=O)N2CCCC2)cc1`, the activation is 4.45%.

In the case of `COc1cc(OC)c(-n2cc(-c3ccc(Cl)cc3)[nH]c2=O)cc1Cl`, the activation was -7.27%.

Consider `COc1ccc(-c2nn3c(-c4ccccc4)nnc3s2)cc1OC`, for which the activation was 12.1%.

For `Cc1nn(-c2ccccc2)c2c1C(c1cccc([N+](=O)[O-])c1)N(c1ccccc1)C(=O)N2` (stereo not given), the activation was 11.7%.

Take `O=C(Nc1cccn(Cc2ccccc2Cl)c1=O)NC1CCCCC1`: the activation was 19.9%.

On to `Cc1cccc(C(=O)c2cccc(C)c2)c1`, for which the activation is 7.97%.

`COc1ccc(OC)c(C(=O)CSc2nnc(-c3cccs3)o2)c1`: the activation was -1.75%.

With `COc1ccc(C)cc1NC(=O)CSc1nc(SC)ns1`, the activation was -17.1%.

Take `Cc1ccc(C(=O)OC(C)CN2CCOCC2)cc1` (stereo not given): the activation is -15.7%.

Turning to `COc1ccc(-c2noc(-c3ccc(C)cc3)n2)cc1`, the activation was 38.2%.

With `OCCNc1nc2ccccc2[nH]1`, the activation was 16.1%.

As to `O=C(Nc1ccc(F)cc1)N1CCCC(c2nc3c(nnn3Cc3ccccc3Cl)c(=O)[nH]2)C1` (stereo not given), the activation was -4.96%.

For `O=C(COC(=O)c1ccccc1F)Nc1cc(S(=O)(=O)N2CCOCC2)ccc1N1CCCC1`, the activation is 6.91%.

As to `S=C(NCc1ccco1)Nc1ccc2c(c1)OCCO2`, the activation is 18.6%.

Regarding `COc1ccc(-n2nnnc2-c2nc3ccccc3s2)cc1`, the activation was 237% (active).

As to `Cc1ccc2nc(-c3ccc(NC(=O)CN(C)S(=O)(=O)c4ccccc4)cc3)sc2c1`, the activation is 190% (active).

In the case of `COc1ccc(C(=O)/C=C/Nc2ccccn2)cc1`, the activation is 134%.

Consider `COc1ccc2nc(NC(=O)c3ccc(Br)s3)sc2c1`, for which the activation was 136% (active).

As for `COc1c(C=O)c(CCN(C)C(=O)c2ccc(F)cc2)cc2c1OCO2`, the activation is 0.6%.

Consider `COc1ccc(C2=NOC3(CC(=O)N(c4ccc(C)cc4)C3=O)C2)cc1` (stereo not given), for which the activation was -3.01%.

For the compound `CCC1(C(=O)c2ccccc2)C(c2cccc([N+](=O)[O-])c2)C1(C(=O)OC)C(=O)OC` (stereo not given), the activation was -17.3%.

In the case of `COC(=O)c1cc2n(n1)CCCNC2=O`, the activation is -7.46%.

For the compound `CCOc1ccc2nc(C(=O)N3CCCC(C)C3)sc2c1` (stereo not given), the activation is 158% (active).

Turning to `O=C(Nc1ccc2c(c1)CCC2)c1ccc(Br)s1`, the activation was 208% (active).

Take `COc1ccc(/C=C/C(=O)Nc2ccc3c(c2)OCCO3)cc1OC`: the activation is -0.48%.

As to `Cc1ccc(-c2nc3ccccc3[nH]2)cc1NC(=O)c1sc2ccccc2c1Cl`, the activation is -3.21%.

Regarding `CCOc1ccc2nc(SC(CC)C(=O)Nc3cc(C)on3)sc2c1` (stereo not given), the activation was 1.9%.

For the compound `Cc1ccc2cc3cc(C(=O)N4CCCCCC4)oc3nc2c1`, the activation was 167% (active).

In the case of `O=[N+]([O-])c1ccccc1N/N=C1\CCc2ccccc21`, the activation was 120%.

In the case of `Cc1cc(C)c2nc(NC(=O)C3CCCO3)sc2c1` (stereo not given), the activation was 159% (active).

As for `O=C(Nc1cccc(O)c1)c1ccc(C(=O)c2ccccc2)o1`, the activation was 155% (active).

Consider `COc1ccc(Nc2ncc(F)c(N3CCOCC3)n2)cc1`, for which the activation was 153% (active).

Turning to `CC(=O)Nc1cccc(C(=O)Nc2nc(C)cs2)c1`, the activation was 30.8%.

Take `COCc1nnc(NC(=O)c2ccc3c(c2)OCO3)s1`: the activation is 61.2%.

Consider `Cc1ccc(NS(=O)(=O)c2cccs2)cc1S(=O)(=O)N1CCCCCC1`, for which the activation is 13.7%.

For the compound `CC(=O)Nc1ccc(-c2csc(NC(=O)Nc3ccccc3)n2)cc1`, the activation was -14.7%.

As for `Cc1csc(SCC(=O)Nc2sccc2C#N)n1`, the activation is 192% (active).

Take `O=C(NCc1nnc(SCC(=O)N2CCCc3ccccc32)o1)c1ccccc1F`: the activation was -9.96%.

Regarding `CCS(=O)(=O)c1ccc2oc(SCC(=O)N3c4ccccc4CC3C)nc2c1` (stereo not given), the activation is 12.2%.

As for `O=C(NNS(=O)(=O)c1ccc(F)cc1)c1cnccn1`, the activation was 3.72%.

On to `CCOCCCNC(=S)N1CCC(NC(=O)C2CCCCC2)CC1`, for which the activation is -16.3%.

As to `Cc1ccc(NC(=O)c2csc3c2CCCC3)cc1`, the activation was 232% (active).

As for `CC(C)n1c(O)c(N=Nc2ccccn2)c2ccccc21`, the activation is 3.63%.

As to `COc1cc(NC(=O)CN(C)S(=O)(=O)c2ccc3nc(C)sc3c2)cc(OC)c1`, the activation was 17.7%.

Consider `CN(C)CCN=c1cc(-c2ccccc2)oc2ccc(Cl)cc12`, for which the activation is 158% (active).

In the case of `COc1ccc(C(=S)Nc2ccccc2)cc1`, the activation is 68.3%.

Regarding `COc1ccc(OCCNS(=O)(=O)Cc2ccccc2)cc1`, the activation was 8.23%.

As for `Cc1ccnc(N2CCCC(C(=O)Nc3cc(F)ccc3C)C2)n1` (stereo not given), the activation was 30.3%.

In the case of `CCCCSc1nc2ccccc2[nH]1`, the activation is 27.4%.

For `CN1CCN(c2nc(Nc3ccc(O)cc3)nc3ccccc23)CC1`, the activation was 18.9%.

For the compound `COc1cc([N+](=O)[O-])ccc1NC(=S)N1CCN(c2ccccn2)CC1`, the activation is -4.93%.

On to `O=C(CSc1ccc([N+](=O)[O-])cn1)Nc1ccc(N2CCOCC2)c(Cl)c1`, for which the activation was -13%.

Take `Cc1ccnc(NC(=O)c2ccoc2C)c1`: the activation is 33.5%.

As for `CCCCOc1ccc(C(=O)NCC(=O)OCC(=O)N2CCN(S(=O)(=O)c3ccc(C)cc3C)CC2)cc1`, the activation is -1.98%.

With `O=C(Nc1ccc(N2CCOCC2)cc1)c1ccc(-c2ccccc2[N+](=O)[O-])o1`, the activation is 17.6%.

`CC(=O)c1ccc(-c2nnc(CCC(=O)N(C)Cc3cnc4ccccn34)o2)s1`: the activation is -5.43%.

Regarding `O=[N+]([O-])c1cc(Br)c(O)c(/C=N/Nc2nc3ccccc3s2)c1`, the activation was 12.5%.

For the compound `Cc1cc(Br)ccc1NC(=O)C1CCCO1` (stereo not given), the activation was -29.7%.

With `O=C(Nc1ccc2sc3ccccc3c(=O)c2c1)c1ccccc1Cl`, the activation is 221% (active).

Consider `CC1CCCC(NC(=O)COC(=O)[C@@H]2CC(O)CN2S(=O)(=O)c2ccc3c(c2)OCCO3)C1C` (stereo not given in full), for which the activation is 11.6%.

For the compound `O=S(=O)(NCC1CCCO1)c1cnc(Cl)c(Cl)c1` (stereo not given), the activation is 1.68%.

`CC(C)C(=O)Nc1cccc(C(=O)Nc2ccc3c(c2)OCO3)c1`: the activation was 138% (active).

On to `COc1cccc(C(=O)Nc2ccc(NC(=O)c3ccco3)cn2)c1`, for which the activation is 25.8%.

Turning to `COc1ccc(-c2[nH]nc(-c3ccccc3)c2-c2nc3ccccc3[nH]2)cc1`, the activation was -4.36%.

Consider `COc1ccc(-c2csc(-c3cccs3)n2)cc1OC`, for which the activation is 172% (active).

Consider `O=C(CC1SCCNC1=O)Nc1ccc(Cl)c(Cl)c1` (stereo not given), for which the activation was -7.34%.

Consider `O=C(CSc1ccccc1)Nc1ccc(NC(=O)c2ccco2)cc1`, for which the activation was 6.16%.

Consider `O=C(O)CCCCc1nc2ccccc2s1`, for which the activation was -11.6%.

For `O=C(NCCc1ccccc1)c1ccc(OCCOc2ccccc2)cc1`, the activation is 4.18%.

Take `Cc1nn(-c2ccc([N+](=O)[O-])cc2)c(N)c1-c1ccccc1`: the activation was 152% (active).

As for `COC(=O)c1nc2ccccc2s1`, the activation was -8.64%.

As to `Cc1cc(C(=O)COC(=O)C2CC2)c(C)n1-c1ccc(F)cc1`, the activation was 145% (active).

Take `c1ccc2[nH]c(-c3nc4ccccc4[nH]3)nc2c1`: the activation was 181% (active).

For the compound `O=C(Nc1ccn(Cc2ccccc2)n1)c1cccc(F)c1`, the activation was 197% (active).

Consider `Cc1cccc(C)c1Nc1nnc(SCC(=O)Nc2sccc2C#N)s1`, for which the activation is -9.91%.

For `C/C(=N/NC(=O)CCc1ccccc1)c1ccco1`, the activation was 10.2%.

On to `Cc1cccc(C(=O)N2CCCN(C(=O)c3cccc(C)c3)CC2)c1`, for which the activation is 2.21%.

Turning to `CC(NC(=O)CSc1nc2c(cc1C#N)CN(C)CC2)c1ccccc1` (stereo not given), the activation was 1.35%.

As for `CCCC1NC(=S)NC(C)=C1C(C)=O` (stereo not given), the activation is -10.8%.

Turning to `O=C(Nc1cccc(Cl)c1)c1cc([N+](=O)[O-])ccc1N1CCN(CCO)CC1`, the activation was -1.04%.

In the case of `Cc1ccc(C(=O)Nc2cccc3ncccc23)cc1[N+](=O)[O-]`, the activation was -2.5%.

For `O=c1c2c(nc3nc[nH]n13)CCC2`, the activation is 3.94%.

For the compound `COc1cccc(-n2c(=S)[nH]c3c(oc4ccccc43)c2=O)c1`, the activation is 23%.

Take `Cc1cc(Cl)ccc1OCc1nc(-c2ccncc2)no1`: the activation is 95.7%.

`O=[N+]([O-])c1cccc(Nc2c3ccccc3nc3ccccc23)c1`: the activation was -0.09%.

`CCCCCOc1ccc(/C=C/C(=O)NCCc2nc3ccccc3[nH]2)cc1OC`: the activation is -0.79%.

As to `CCOC(=O)CSc1nnc(-c2ccc([N+](=O)[O-])cc2)o1`, the activation was 5.38%.

In the case of `O=C(Cc1ccccc1)NNC(=O)C1CCN(c2ncccn2)CC1`, the activation was 18.4%.

With `CN1CCNC(=O)C1CC(=O)NCCC1=CCCCC1` (stereo not given), the activation is 9.01%.

For the compound `COc1ccc(-c2nc(-c3ccccc3)no2)c(OC)c1`, the activation is 139% (active).

For the compound `COc1ccc(-c2csc(NC(=O)CCCc3cccs3)n2)cc1`, the activation is -2.07%.
